Measured values from PubChem BioAssay (Tox21).
Inconclusive results are not listed. Active and inactive are the calls of the source. Unless noted, the call rests on the fitted dose curve; in most records, active means well fitted curve in the direction sought with a large enough effect in the repeat runs; inconclusive means weak or mixed curves; inactive means no such curve, though single readings can be large; an effect the other way counts as inactive or inconclusive.

Legend:
[1] = target: Progesterone receptor (Homo sapiens) (UniProt P06401); experiment: qHTS assay to identify small molecule agonists of the progesterone receptor (PR) signaling pathway (AID 1346784; calls by dose curve; further: nearly all actives have a fitted effect of over 30% in size)
In short: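 PR-UAS-bla HEK 293T cells (beta-lactamase reporter under UAS) in 2% charcoal-stripped FBS, dosed with 23 nL compound after 6 hr, incubated 16hr at 37C. LiveBLAzer B/G FRET substrate added, fluorescence read after 2 hours.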

[2] = target: Progesterone receptor (Homo sapiens) (UniProt P06401); experiment: qHTS assay to identify small molecule antagonists of the progesterone receptor (PR) signaling pathway (AID 1346795; active means well fitted inhibition curve with a large enough effect in the signal ratio in the repeat runs, not every such curve was filed as active; the % refers to the signal ratio)
In short: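 PR-UAS-bla HEK293T cells with beta-lactamase reporter under UAS control, in 2% charcoal-stripped FBS, treated with compounds plus 1 nM promegestone (R5020, final) for 16 hr at 37C. Read-out: FRET beta-lactamase substrate fluorescence after 2 hr at room temperature.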

[3] = qHTS assay to identify small molecule antagonists of the progesterone receptor (PR) signaling pathway - cell viability counter screen (AID 1346798); further: series mostly up to about 92 µM; nearly all actives have a fitted effect of over 50% in size
In short: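 PR-UAS-bla HEK293T cells, 3,000/well in 2% charcoal-stripped FBS medium, dosed with compounds plus R5020 agonist and incubated 16 h at 37C. Viability then measured in the same wells by CellTiter-Glo luminescence after 30 min at RT.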

[4] = qHTS assay to identify small molecule agonists of the progesterone receptor (PR) signaling pathway - cell viability counter screen (AID 1346799; calls by dose curve; further: nearly all actives have a fitted effect of over 45% in size)
In short: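 Counter screen in the PR-UAS-bla HEK293T wells (2% charcoal-stripped FBS, 16 h compound exposure at 37 C) after the bla read. CellTiter-Glo added, 30 min at room temperature, luminescence read as cell viability.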

[5] = qHTS assay to identify small molecule antagonists of the TGF-beta/Smad signaling pathway - cell viability counter screen (AID 1346824); further: nearly all actives have a fitted effect of over 50% in size
In short: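 SBE-bla HEK 293T cells, incubated overnight, then compound plus 0.25 ng/mL TGF-beta1 (stock added) for 5 hr at 37 C. Viability was read in the same wells by CellTiter-Glo luminescence after 30 min at room temperature.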

[6] = qHTS assay to identify small molecule agonists of the TGF-beta/Smad signaling pathway - cell viability counter screen (AID 1346829); further: top concentration of the series differs between compounds; nearly all actives have a fitted effect of over 45% in size
In short: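 In parallel with the Smad reporter read, viability of HEK 293T cells stably carrying SBE-bla is quantified by ATP luminescence following 5 hr compound treatment.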

[7] = qHTS assay to identify small molecule agonists of the TGF-beta/Smad signaling pathway (AID 1346859; active means well fitted activation curve with a large enough effect in the signal ratio in the repeat runs, not every such curve was filed as active; the % refers to the signal ratio; further: series mostly up to about 77 µM)
In short: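 SBE-bla HEK293T cells plated overnight, then compound exposure for 5 h at 37 C. Beta-lactamase reporter read with LiveBLAzer B/G FRET substrate after 2 h at room temperature, fluorescence at 405 nm excitation, 460/530 nm emission.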

[8] = target: Thyrotropin-releasing hormone receptor (Homo sapiens) (UniProt P34981); experiment: qHTS assay to identify small molecule antagonists of the thyrotropin-releasing hormone receptor (TRHR) signaling pathway (AID 1346877; active means well fitted inhibition curve with a large enough effect in the repeat runs, not every such curve was filed as active; further: series mostly up to about 51 µM)
In short: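 TRHR-expressing HEK293 cells were seeded, cultured 18 h at 37 °C, then loaded with calcium dye for 2 h. Compounds were pre-incubated 5 min at room temperature before 1 nM TRH (final) was added, and kinetic fluorescence was recorded for 3 min.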

[9] = target: Thyrotropin-releasing hormone receptor (Homo sapiens) (UniProt P34981); experiment: qHTS assay to identify small molecule agonists of the thyrotropin-releasing hormone receptor (TRHR) signaling pathway (AID 1346891; calls by dose curve; further: series mostly up to about 58 µM)
In short: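 HEK293 cells expressing TRHR plated 18 h at 37 C/5% CO2, calcium dye-loaded 2 h at 37 C, then compound added (agonist mode); kinetic calcium fluorescence read 3 min at 1 s intervals; 15 concentrations in triplicate.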

[10] = Human pregnane X receptor (PXR) small molecule agonists, qHTS cell viability counter screen (AID 1346977); further: nearly all actives have a fitted effect of over 50% in size
In short: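 PXR-Luc HepG2 cells (2,000/well, 5% charcoal-stripped FBS) preincubated 5 hr, then exposed to compounds 24 hr at 37 C. Viability read in the same wells by CellTiter-Fluor fluorescence, reagent added at 23 hr, 1 hr incubation.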

[11] = Caspase-3/7 induction in HepG2 cells by small molecules, qHTS assay (AID 1346978); further: nearly all actives have a fitted effect of over 15% in size
In short: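 Wild-type HepG2 cells, 2,000/well, settled 5 hr at 37 C and 5% CO2, then compound-treated for 17 hr; caspase-3/7 activity read by luminescent Caspase-Glo 3/7 after 30 min at room temperature.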

[12] = Caspase-3/7 induction in CHO-K1 cells by small molecules, qHTS cell viability counter screen (AID 1346979); further: nearly all actives have a fitted effect of over 35% in size
In short: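 Wild-type CHO-K1 cells (1,500/well) treated with compound after 5 h plating; after 16 h at 37C, viability read as CellTiter-Fluor fluorescence following 1 h reagent incubation, in the same wells as the caspase read.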

[13] = Caspase-3/7 induction in CHO-K1 cells by small molecules, qHTS assay (AID 1346980); further: nearly all actives have a fitted effect of over 15% in size
In short: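 Wild-type CHO-K1 cells exposed to compounds for 17hr at 37 C, 5% CO2. Caspase-3/7 activity then measured by Caspase-Glo 3/7 luminescence after 30min at room temperature.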

[14] = Caspase-3/7 induction in HepG2 cells by small molecules, qHTS cell viability counter screen (AID 1346981); further: series mostly up to about 92 µM; nearly all actives have a fitted effect of over 30% in size
In short: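 Wild-type HepG2 cells (2,000/well) were allowed to settle for 5 hr at 37 C, 5% CO2, then dosed with compounds in DMSO by pin transfer. After 16 hr at 37 C, CellTiter-Fluor was added and fluorescence read 1 hr later.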

[15] = target: Nuclear receptor subfamily 1 group I member 2 (Homo sapiens) (UniProt O75469); experiment: Human pregnane X receptor (PXR) small molecule agonists, qHTS assay (AID 1346982); further: nearly all actives have a fitted effect of over 35% in size
In short: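 PXR-Luc HepG2 cells (CYP3A4 promoter-driven luciferase) were seeded in medium with 5% charcoal-stripped FBS, left 5 hr at 37 C, then exposed to compounds in DMSO for 24 hr. Luminescence was read after ONE-Glo addition.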

[16] = target: Cytochrome P450 2D6 (Homo sapiens) (UniProt P10635); experiment: Cytochrome P450 Family 2 Subfamily D Member 6 (CYP2D6) small molecule antagonists: luciferase reporter qHTS assay (AID 1671196); further: series mostly up to about 120 µM; nearly all actives have a fitted effect of over 50% in size
In short: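 CYP2D6 enzyme–substrate mix was held with compound for 10 min at room temperature, then NADPH regeneration solution was added and the reaction ran 1 h at room temperature. Luciferin product was detected by luminescence after 20 min with detection reagent.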

[17] = target: Cytochrome P450 2C19 (Homo sapiens) (UniProt P33261); experiment: Cytochrome P450 Family 2 Subfamily C Member 19 (CYP2C19) small molecule antagonists: luciferase reporter qHTS assay (AID 1671197); further: series mostly up to about 120 µM; nearly all actives have a fitted effect of over 65% in size
In short: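 Compounds were tested on CYP2C19 activity via proluciferin conversion to luciferin. The 37C, 1 h reaction followed NADPH addition; detection reagent stopped it.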

[18] = target: Cytochrome P450 2C9 (Homo sapiens) (UniProt P11712); experiment: Cytochrome P450 Family 2 Subfamily C Member 9 (CYP2C9) small molecule antagonists: luciferase reporter qHTS assay (AID 1671198)
In short: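 P450-Glo proluciferin substrate with CYP2C9 enzyme; 10 min RT preincubation, then NADPH regeneration 1 h at 37C; luciferin detection reagent 20 min RT, luminescence in relative luminescence units.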

Measured: Potency

Sequence of Cytochrome P450 2C19 (Homo sapiens) (P33261 whole entry, looked up): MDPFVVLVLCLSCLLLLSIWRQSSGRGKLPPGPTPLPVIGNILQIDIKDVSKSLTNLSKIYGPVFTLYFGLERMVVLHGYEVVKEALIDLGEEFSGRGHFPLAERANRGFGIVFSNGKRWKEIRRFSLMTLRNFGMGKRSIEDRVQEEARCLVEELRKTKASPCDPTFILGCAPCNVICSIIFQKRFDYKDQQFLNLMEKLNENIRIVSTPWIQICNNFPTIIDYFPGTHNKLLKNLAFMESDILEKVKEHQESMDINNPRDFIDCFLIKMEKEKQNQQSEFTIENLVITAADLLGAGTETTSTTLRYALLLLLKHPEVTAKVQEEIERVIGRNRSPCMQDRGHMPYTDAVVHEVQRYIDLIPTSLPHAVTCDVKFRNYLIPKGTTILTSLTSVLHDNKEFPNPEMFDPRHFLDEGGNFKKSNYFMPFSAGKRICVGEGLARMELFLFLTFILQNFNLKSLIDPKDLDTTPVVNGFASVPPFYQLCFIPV
Sequence of Nuclear receptor subfamily 1 group I member 2 (Homo sapiens) (O75469 whole entry, looked up): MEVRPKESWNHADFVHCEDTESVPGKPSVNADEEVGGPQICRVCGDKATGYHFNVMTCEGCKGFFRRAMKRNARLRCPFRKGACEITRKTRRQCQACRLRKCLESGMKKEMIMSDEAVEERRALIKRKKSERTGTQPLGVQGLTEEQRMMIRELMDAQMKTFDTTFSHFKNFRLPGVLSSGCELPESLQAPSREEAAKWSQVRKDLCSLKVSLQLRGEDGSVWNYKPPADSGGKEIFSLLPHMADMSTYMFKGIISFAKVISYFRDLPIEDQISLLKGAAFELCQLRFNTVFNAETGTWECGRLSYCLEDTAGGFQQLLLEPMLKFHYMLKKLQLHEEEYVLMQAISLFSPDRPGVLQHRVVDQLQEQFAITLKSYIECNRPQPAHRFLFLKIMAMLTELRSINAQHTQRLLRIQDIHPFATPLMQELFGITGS
Sequence of Thyrotropin-releasing hormone receptor (Homo sapiens) (P34981 whole entry, looked up): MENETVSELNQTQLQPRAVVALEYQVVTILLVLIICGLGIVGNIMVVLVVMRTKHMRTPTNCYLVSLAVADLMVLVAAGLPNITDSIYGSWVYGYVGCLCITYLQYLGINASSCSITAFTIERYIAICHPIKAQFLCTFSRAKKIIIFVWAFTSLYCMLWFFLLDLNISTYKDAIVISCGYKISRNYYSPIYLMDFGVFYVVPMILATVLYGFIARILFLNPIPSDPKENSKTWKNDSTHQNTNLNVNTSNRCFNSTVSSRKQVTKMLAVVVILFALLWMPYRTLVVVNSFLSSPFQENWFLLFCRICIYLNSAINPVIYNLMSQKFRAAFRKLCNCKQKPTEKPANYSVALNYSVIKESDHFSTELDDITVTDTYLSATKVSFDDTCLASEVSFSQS
Sequence of Progesterone receptor (Homo sapiens) (P06401 whole entry, looked up): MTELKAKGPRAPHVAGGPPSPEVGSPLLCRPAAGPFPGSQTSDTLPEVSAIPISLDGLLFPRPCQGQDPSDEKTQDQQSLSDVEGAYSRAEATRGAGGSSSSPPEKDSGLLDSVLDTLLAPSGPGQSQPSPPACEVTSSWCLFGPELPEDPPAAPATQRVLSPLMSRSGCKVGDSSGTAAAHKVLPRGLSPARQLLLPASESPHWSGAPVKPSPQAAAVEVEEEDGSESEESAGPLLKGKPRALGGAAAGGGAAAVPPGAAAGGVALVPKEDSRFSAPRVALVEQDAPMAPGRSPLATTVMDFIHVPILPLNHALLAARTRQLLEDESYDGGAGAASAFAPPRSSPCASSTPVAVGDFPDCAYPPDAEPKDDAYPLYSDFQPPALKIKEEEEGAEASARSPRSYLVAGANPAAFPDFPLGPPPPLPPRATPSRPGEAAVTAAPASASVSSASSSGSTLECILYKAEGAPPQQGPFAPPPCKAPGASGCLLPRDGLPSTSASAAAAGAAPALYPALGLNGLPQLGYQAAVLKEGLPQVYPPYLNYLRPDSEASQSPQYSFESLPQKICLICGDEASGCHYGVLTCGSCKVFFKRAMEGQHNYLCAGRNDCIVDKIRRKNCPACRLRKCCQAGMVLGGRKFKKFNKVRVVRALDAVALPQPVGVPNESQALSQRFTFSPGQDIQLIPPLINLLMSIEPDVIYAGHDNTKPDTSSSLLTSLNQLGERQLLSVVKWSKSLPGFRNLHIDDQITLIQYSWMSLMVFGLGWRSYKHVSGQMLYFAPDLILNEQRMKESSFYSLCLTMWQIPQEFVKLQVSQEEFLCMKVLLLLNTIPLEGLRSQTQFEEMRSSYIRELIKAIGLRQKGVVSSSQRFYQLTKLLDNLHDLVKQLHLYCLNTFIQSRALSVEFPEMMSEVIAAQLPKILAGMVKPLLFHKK
Sequence of Cytochrome P450 2C9 (Homo sapiens) (P11712 whole entry, looked up): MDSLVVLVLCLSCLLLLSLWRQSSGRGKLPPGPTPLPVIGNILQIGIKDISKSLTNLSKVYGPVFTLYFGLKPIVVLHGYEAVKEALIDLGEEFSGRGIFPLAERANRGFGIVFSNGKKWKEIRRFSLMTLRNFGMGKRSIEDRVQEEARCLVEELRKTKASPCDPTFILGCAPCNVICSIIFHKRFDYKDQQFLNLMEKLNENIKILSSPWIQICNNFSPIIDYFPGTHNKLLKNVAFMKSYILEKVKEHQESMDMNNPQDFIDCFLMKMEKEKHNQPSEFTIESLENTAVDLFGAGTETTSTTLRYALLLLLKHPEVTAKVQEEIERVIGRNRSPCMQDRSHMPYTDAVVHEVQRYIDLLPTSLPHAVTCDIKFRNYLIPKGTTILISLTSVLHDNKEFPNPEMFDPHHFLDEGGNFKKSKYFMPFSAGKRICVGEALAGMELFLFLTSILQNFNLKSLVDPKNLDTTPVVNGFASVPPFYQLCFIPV
Sequence of Cytochrome P450 2D6 (Homo sapiens) (P10635 whole entry, looked up): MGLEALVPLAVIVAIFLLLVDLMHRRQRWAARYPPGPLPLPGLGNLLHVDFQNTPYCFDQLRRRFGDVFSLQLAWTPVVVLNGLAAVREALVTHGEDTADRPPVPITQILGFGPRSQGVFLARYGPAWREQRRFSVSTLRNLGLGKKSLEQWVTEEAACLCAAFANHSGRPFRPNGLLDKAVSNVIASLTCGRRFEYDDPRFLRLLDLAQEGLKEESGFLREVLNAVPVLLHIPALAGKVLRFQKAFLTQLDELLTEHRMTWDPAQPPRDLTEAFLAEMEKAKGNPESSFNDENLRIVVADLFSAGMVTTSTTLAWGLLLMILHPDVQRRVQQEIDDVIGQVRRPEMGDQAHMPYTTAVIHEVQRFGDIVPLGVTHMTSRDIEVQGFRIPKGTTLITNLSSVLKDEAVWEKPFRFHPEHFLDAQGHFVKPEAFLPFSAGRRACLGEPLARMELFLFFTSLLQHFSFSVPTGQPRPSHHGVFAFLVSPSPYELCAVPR

CCCCCCCCC(C)=O
inactive: [1] | [2] | [3] | [4] | [5] | [6] | [7] | [8] | [9] | [10] | [11] | [12] | [13] | [14] | [15] | [16] | [17] | [18]

OCCC(O)CO (stereo not drawn)
inactive: [1] | [2] | [3] | [4] | [5] | [6] | [7] | [8] | [9] | [10] | [11] | [12] | [13] | [14] | [16] | [18]

Cn1cccc1
inactive: [1] | [2] | [3] | [4] | [5] | [6] | [7] | [8] | [9] | [10] | [11] | [12] | [13] | [14] | [15] | [17] | [18]

CCOC(OCC)C(=O)c1ccccc1
inactive: [1] | [2] | [3] | [4] | [5] | [6] | [7] | [8] | [9] | [10] | [11] | [12] | [13] | [14] | [15] | [17] | [18]
